Reference: PubChem BioAssay AID1347077 (National Center for Advancing Translational Sciences (NCATS), 2019)
Hit rate of the full screen: of about 44,000 compounds, fewer than 10 were called active. Calls come from the whole dose curve; as a rule, active = well fitted activation curve with a large enough effect; inconclusive = small, poorly fitted or top-dose-only effect, or another doubt; inactive = no such curve, though single readings can be large or run the other way. Only a sample is shown.

biological target: Beta-2 adrenergic receptor (Homo sapiens) (UniProt P07550); experiment: qHTS assay of beta-arrestin-biased ligands of beta2-adrenergic receptor: NCGC Sytravon Library Screen; details: HTLA Tango cells, beta-arrestin recruitment, luciferase luminescence, 18 h; series mostly up to 46.1 µM
From the text: The concept of biased agonism is an emerging concept of molecular pharmacology which proposes that seven transmembrane receptors (7TMRs) or G protein-coupled receptors (GPCRs), exist in multiple signaling conformations and complexes and that ligands (either agonists or antagonists) can induce signaling biased responses for distinct signal transduction cascades. […] Furthermore, accumulating evidence over the last decade has drawn attention to a novel function of beta-arrestins as signal transducers that scaffold various signaling molecules upon activation of 7TMRs. […] This beta-arrestin-biased signaling presumably leads to distinct physiological outcomes from those by G protein activation. Additionally, the active receptor conformations which prefer on this beta-arrestin signaling are likely different from those activating G protein signaling. […] The goal of this screening project will be to discover and optimize novel beta-arrestin-biased ligands for beta2-AR signaling. A luminescent cell-based assay for beta2-AR-mediated agonism, known as the Tango assay, has been validated in which ligand binding of a recombinant beta2-AR and subsequent recruitment of a recombinant beta-arrestin lead to the release of the transcriptional activator tTA, which upregulates transcription of a tTA-responsive luciferase gene. […] Compounds from the NCGC Sytravon Library collection were screened as a concentration-titration series that ranged from 46 microM to 0.6 nM. NIH Molecular Libraries Probe Production Network [MLPCN] NIH Chemical Genomics Center [NCGC] MLPCN Grant: Fast-track/HHSN271700800025C PI: Bryan Roth and Bob Lefkowitz
Tango cells were dispensed into white, solid, tissue-culture-treated 1536-well plates at 1500 cells/well in DMEM, containing 1% fetal bovine serum (FBS). Then, 23 nL of compounds or DMSO were delivered to each well using a pin tool. Plates were incubated at 37 degrees C, 5% CO2 for 18 hr. Then 2.5 uL luminescent substrate mix (in-house prepared: 150 mM Tris-Cl, pH 7.6, 3 mM MgCl2, 1% Triton X-100, 5 mM DTT, 0.5 mM CoA, 0.15 mM ATP, 0.44 mM D-luciferin, final concentrations) was added to each well. Plates were then incubated for 15 minutes at room temperature, and subsequently measured on a ViewLux plate reader for luminescent signal using a clear filter with a 10 second exposure and 2x binning. The %Activity was determined from the corrected luminescence values. […] Concentration-response curves were fitted to the signals arising from the resulting luminescence. The concentration-effect curves were then classified based on curve quality (r2), response magnitude and degree of measured activity, and compounds were subsequently categorized based on their curve class.

Beta-2 adrenergic receptor (Homo sapiens), sequence (P07550 whole entry, looked up): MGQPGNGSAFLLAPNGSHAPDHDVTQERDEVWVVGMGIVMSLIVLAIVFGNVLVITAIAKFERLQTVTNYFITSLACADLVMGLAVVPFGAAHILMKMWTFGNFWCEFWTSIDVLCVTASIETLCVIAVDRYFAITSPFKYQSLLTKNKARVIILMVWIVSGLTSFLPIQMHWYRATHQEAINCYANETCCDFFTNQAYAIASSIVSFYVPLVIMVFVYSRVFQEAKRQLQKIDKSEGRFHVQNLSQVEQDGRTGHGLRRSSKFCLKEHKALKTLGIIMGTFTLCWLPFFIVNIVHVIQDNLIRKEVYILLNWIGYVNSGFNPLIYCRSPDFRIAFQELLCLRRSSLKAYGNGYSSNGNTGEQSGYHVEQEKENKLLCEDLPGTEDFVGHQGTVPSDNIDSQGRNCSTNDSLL

outcome, inactive:
COC(=O)NNC(=O)C1CCC(C)CC1 (stereo not drawn), CCc1nnc2c3ccccc3nc(N3CCN(c4ccc(C)cc4C)CC3)n12, CCOc1ccc(CNC(=O)Cn2cc3c(n2)-c2c(oc(C(=O)N4CCCC4)c2C)CC3)cc1, CCOCCc1nn2c(=O)cc(COC(=O)CNC(=O)c3ccc(C(C)(C)C)cc3)nc2s1, CCC(=O)N1CCc2cc(Br)cc(S(=O)(=O)NCc3ccc(Cl)cc3)c21, Cc1nc2nc(NCc3cccc(Br)c3)[nH]n2c(=O)c1Cc1ccccc1, COc1ccc(NC(=O)C(c2ccccc2)N2Cc3ccccc3C2=O)cc1 (stereo not drawn), Cc1nc2sc(C)c(C)n2c(=O)c1S(=O)(=O)NCCc1ccc(Cl)cc1, CCOc1ccc(OCC)c(NS(=O)(=O)c2ccc3[nH]c(=O)ccc3c2)c1, COc1ccc(S(=O)(=O)NCCSc2nnnn2-c2ccccc2)cc1, Cc1ccccc1CNC(=O)CCCn1nc(C)c2sc3ccccc3c2c1=O, COc1cccc(N2CC(NC(=O)/C=C\c3ccccc3)CC2=O)c1 (stereo not drawn), O=C(CSc1ncc(-c2ccccc2)[nH]1)Nc1ccc(F)cc1F, COc1ccc(Cl)cc1NC(=O)CCC(=O)c1ccc(C)cc1, Cc1c(NC(=O)C(C)(C)C)cccc1-c1nc2ccccc2s1, Cc1nn(CC(=O)O)c(=O)c2cc3cc(F)ccc3n12, CCc1ccc(N(CC)C(=O)CCn2cnc3onc(-c4ccc(F)cc4)c3c2=O)cc1, COc1ccc(CCNC(=O)c2cnc3sc(N4CCCCCC4)nn3c2=O)cc1OC, CCCn1c(=N)c(C(=O)NCc2ccccc2)cc2c(=O)n3cccc(C)c3nc21, COc1ccc(CCNC(=O)c2cc(=O)c3c(C)cc(C)cc3o2)cc1OC, Cc1ccc(S(=O)(=O)N2CCc3cc(C(=O)Nc4ccc(Cl)cc4C)ccc32)cc1, COc1cccc(NC(=O)CSC2=Nc3ccccc3C3=NC(CC(=O)NC4CCCCC4)C(=O)N23)c1 (stereo not drawn), CCCCOc1ccc(CNC(=O)c2ccc3c(c2)N(C)C(=O)C2CCCCN32)cc1 (stereo not drawn), COc1ccccc1NC(=O)c1oc2ccccc2c1NC(=O)C(C)C, COc1ccc(CCNc2ncnc3onc(-c4ccc(Cl)cc4)c23)c(OC)c1, Cc1csc2nc(COC(=O)c3ccc(NC(=O)COc4ccccc4F)cc3)cc(=O)n12, COc1ccc(N2CCN(C(=O)C3CCCN(C(=O)c4cc5sccc5n4C)C3)CC2)cc1 (stereo not drawn), O=C(COc1ccccc1F)OCc1cc(=O)n2nc(C3CCCCC3)sc2n1, CCC1CCCCN1Cc1c(O)ccc2c(=O)c(Oc3ccccc3Cl)c(C(F)(F)F)oc12 (stereo not drawn), Cc1cc(=O)n(CC(=O)Nc2cccc([N+](=O)[O-])c2)c(-n2nc(C)cc2C)n1, CCOC(=O)c1c(C)[nH]c(CCC(=O)NCCCN2CCN(c3cc(C)ccc3C)CC2)c1C, COc1cc(Nc2nc(-c3ccc(OC)c(OC)c3)nc3ccccc23)cc(OC)c1, Cc1cc(C)cc(OC(C)C(=O)Nc2nc3c(s2)CCCC3)c1 (stereo not drawn), COCCn1c(SCC(=O)c2cc(C)ccc2C)nc2cc(C(=O)NC3CCCC3)ccc2c1=O, CCOc1ccccc1NC(=O)CCn1cnnn1, Cc1ccc(N(C)C(=O)C2CCN(S(=O)(=O)c3ccc4c(c3)CCCN4C(=O)C3CCC3)CC2)cc1, CC(=O)Nc1ccc(S(=O)(=O)NCC2CCC(C(=O)NCCc3ccccc3)CC2)cc1 (stereo not drawn), CCOc1ccccc1C(=O)NC1(C(F)(F)F)C(=O)Nc2c1c(=O)[nH]c(=O)n2-c1ccc(F)cc1 (stereo not drawn), CCN(CC)S(=O)(=O)c1nnc(NC(=O)COc2ccccc2Cl)s1, COc1ccc(-c2cccc(NS(=O)(=O)c3cc(C)c(OC)c(C)c3C)c2)nn1, O=C(NC1(C(F)(F)F)N=C(c2ccccc2)N(C2CCCCC2)C1=O)c1ccccc1F (stereo not drawn), Cc1ccc(CCNC(=O)c2ccc3c(c2)nc2n3CCC(C)C2)cc1 (stereo not drawn), Cc1ccccc1NC(=O)Cn1c(=O)n(CCCCC(=O)NCc2ccccc2Cl)c(=O)c2ccccc21
